# In the supplement of paper PMC10338343:
# ± gives the standard deviation.
# System: MILI (PIWIL2) piRISC loaded with piRNA #1 (26 nt)
# Test: pre-steady-state target cleavage rate (min^-1); guide: piRNA #1 5'p-UGAGGUAGUAGGUUGUAUAGUAUCCA; MIWI and MILI are mouse PIWI proteins and EfPiwi is from a freshwater sponge; tags in brackets are library labels; higher = faster piRNA-guided slicing of the target
# Settings: auxiliary factor: 500 nM mouse GTSF1
# Outline: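 Three pooled Cleave-'n-Seq trials supplied the data, with k3 capped at 0.0001 min^-1. In each, […] transcribed, DNA-blocked target RNA library and 1 nM active affinity-purified piRISC with one synthetic guide reacted in HEPES–potassium acetate buffer at 33 °C for 0–8 or 0–960 min, with or without 500 nM GTSF1 partner protein. Uncleaved targets were sequenced and normalised to depth and to weakly complementary targets. A burst-and-steady-state fit provided the pre-steady-state cleavage rate.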
# 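Note: 1 nM active piRISC with 0.1 nM target library at 33 °C single turnover.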
row,Sequence,pre-steady-state target cleavage rate
1,GGAGACCUAUCUUUACAACCUACUAGCUCA,0.0374 ± 0.0091
2,GGAGUGGAUACUUAACAACCUACUACCUCA,0.157 ± 0.0088
3,GGAGUGCAUACUAAACAACCUACUACCUCA,0.147 ± 0.011
4,GGAGACCUUACUAAACAACCUACAACCUCA,0.178 ± 0.025
5,GGAGACCUAUCUAUACAACCGACUACCUCA,0.0049 ± 0.003
6,GGAGACCAUACAAUACAACCUACAACCUCA,0.136 ± 0.014
7,GGAGACCUUACAAUACAAGCUACUACCUCA,0.191 ± 0.011
8,GGAGACCAUAGUAUACAACCAACUACCUCA,0.00718 ± 0.0021
9,GGAGACCUAACUAUAGAACCUACUACCACA,0.0663 ± 0.019
10,GGAGACCUUACUAUACAACCUUCUACCACA,0.00842 ± 0.0039
11,GGAGACCUAUGAAGACAACCUACUACCUCA,0.00824 ± 0.0032
12,GGAGACCUAUGAUUACAACCUACUAACCUCA,0.0091 ± 0.0025
13,GGAGACCUUACUAUACAACCUACUCACCUCA,0.17 ± 0.018
14,GGAGACCUUUCUAAACAACCUACUACCUCA,0.0629 ± 0.012
15,GGAGACCUUACAAUACAACCUUCUACCUCA,0.00687 ± 0.0029
16,GGAGACCUAUGAAUACAACCUACCUACCUCA,0.0088 ± 0.0035
17,GGAGUGGAUACUAUACUACCUACUAGCUCA,0.0877 ± 0.012
18,GGAGACCUAACUAUACAUCCUUCUACCUCA,0.0117 ± 0.0069
19,GGAGACCUAUGAAUACAAACUACUACCUCA,0.0186 ± 0.0035
20,GGAGACCUAUGAUUACAUCCUACUACCUCA,0.0102 ± 0.0027
21,GGAGACCUAACAUAACAACCUACUACCUCA,0.0321 ± 0.011
22,GGAGACCUAUCUAUACAACCUACUACAUCA,0.051 ± 0.0067
23,GGAGACCUAUCUAUAUAACCUACUACCUCA,0.0723 ± 0.0089
24,GGAGACCUAUGAUAUGAACCACUACCUCA,< 0.0001
